GRIN3A LBD mod: NR3A (human) ligand-binding domain modulation; 340,000 tested, 2.5% active; AID 1259313; NR3A LBD differential scanning fluorimetry, Tm shift; 0% = protein alone, 100% = glycine-bound protein; Tm shift relative to glycine control, % at 25 µM;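 active means melting temperature shift of at least 10% of the positive control shift, at one fixed dose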
Mdm2 MdmX PPI: inhibitors of human Mdm2/MdmX interaction; O15151+Q00987; SaOS-2 split-luciferase Mdm2/MdmX complementation, luminescence; inhibition, % at 8 µM; 330,000 tested, 3% active;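 active means inhibition of at least 50% at 8 µM in the primary screen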
Beta apoptosis: blocks beta cell apoptosis. AID 435005. protection from apoptosis, % (test concentration not listed). INS-1E cytokine-induced death, ATP luminescence, 48 h; percent of positive-control rescue, neutral wells zero. 300,000 tested, 0.8% active;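 active means Every replicate reaches about 75%, or at least half do and their mean reaches it too, limit read from the data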;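 further: 0% = cytokine-treated negative control wells and 100% = positive control rescue; higher means more ATP so stronger rescue from cytokine killing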
CSC inhib: blocks cancer stem cells | 300,000 tested, 1.1% active | inhibition, % at 7.5 µM | AID 2717 | cancer stem cell-like cells viability, luminescence; in the data active means inhibition above about 75%; tested in HMLE shEcad cells
Gli-Sufu block: antagonists of Gli-Sufu signaling; Sufu-KO-LIGHT fibroblasts, Gli luciferase reporter luminescence; inhibition, % at 5 µM; 340,000 tested, 0.74% active;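 active means inhibition above about 55%, limit read from the data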;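 further: 0% = DMSO-treated cells and 100% = wells with medium but no cells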
MPTP inh: permeability transition pore inhibition; 360,000 tested, 1.4% active; AID 602449; isolated mouse mitochondria, Ca2+ swelling absorbance, 30 min; inhibition, % at 10 µM;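 active means inhibition of 50% or more, scaled per plate between neutral and stimulator controls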;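 further: 0% = DMSO wells given calcium and 100% = 1 mM EGTA wells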
Mdm2 MdmX conf: human Mdm2/MdmX binding inhibition, confirmed | shares compounds with Mdm2 MdmX PPI | 10,000 tested, 55% active | inhibition, % at 8 µM | luminescent assay | AID 489028; in the data active means inhibition above about 40%
FLuc counter: counter-screen for Mdm2/MdmX inhibitors: full-length luciferase | AID 504607 | inhibition, % at 8 µM | 6,200 tested, 77% active | SaOS-2 full-length luciferase counterscreen, luminescence | shares compounds with Mdm2 MdmX PPI;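 active means mean inhibition at 8 µM reaching about 37%, which flags the compound as non-specific, limit read from the data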;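 further: p53-null SaOS-2 cells with luciferase driven by a doxycycline-inducible promoter; compound on cells about two nights before reading with doxycycline added after day one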
Starred values were filed as active, the others as inactive; . = no result shown. This is a sample that favours compounds with a hit; in the whole collection about 6.6% have one here.

SMILES	GRIN3A LBD mod	Mdm2 MdmX PPI	Beta apoptosis	CSC inhib	Gli-Sufu block	MPTP inh	Mdm2 MdmX conf	others
O=C1CN=C(c2ccc(Br)cc2)c2oc3ccccc3c2N1	2	58*	3	-5	14	2	22
COc1ccc2c(c1O)[C@]13CCN(C)[C@H](C2)[C@@H]1CCC(=O)C3	-1	18	-6	-16	0	1	.
Cc1cc(C)cc(N2C(=O)NC(=O)/C(=C\c3cccn3-c3ccc(Cl)cc3)C2=O)c1	2	69*	-4	.	-2	4	56*	FLuc counter=79*
Cc1ccc(-n2nc(C)c3c2NC(=O)CSC3c2ccc3c(c2)OCO3)cc1 (stereo not drawn)	-5	35	-3	-7	-3	5	.
CC(O)C1C=CC=CC(=O)OC2CC3OC4C5OC5(C)CCC4(COC(=O)C4OC4(C)C(O)CO1)C2(C)C31CO1 (stereo not drawn)	0	.	.	.	86*	-1	.
C[C@]12CC[C@H](O)CC1=CCC1C2CC[C@]2(C)C(=O)[C@H](Br)CC12 (stereo partly drawn)	14*	50*	-23	4	5	1	-10
CC(=O)OC[C@]12CCC(C)=C[C@H]1O[C@@H]1[C@H](O)[C@@H](OC(C)=O)[C@@]2(C)[C@]12CO2	-2	100*	.	-13	92*	-1	100*	FLuc counter=0
O=[N+]([O-])c1ccccc1-c1cc(-c2ccccc2)cc(-c2ccccc2)[n+]1Cc1ccccc1Cl	-6	88*	134*	36	38	.	69*	FLuc counter=22
CC(C)[C@H]1C(=O)O[C@H](C(C)C)C(=O)N(C)[C@@H](C(C)C)C(=O)O[C@H](C(C)C)C(=O)N(C)[C@@H](C(C)C)C(=O)O[C@H](C(C)C)C(=O)N1C	0	95*	109*	-7	84*	-1	88*	FLuc counter=49*
CC(=O)Nc1ccc(C(=O)OCC(=O)Nc2ccc(Cl)cc2C(=O)c2ccccc2)cc1	-2	1	2	29	4	-2	.
O=C(/C=C/c1ccccc1)c1c(O)n(CCc2ccccc2)c(=O)[nH]c1=O	-26	69*	2	42	-11	-2	37
COC(=O)C1=C(c2ccc(OCc3ccccc3)cc2)C[C@@H]2CC[C@H]1N2C(=O)NC1CCN(Cc2ccccc2)CC1	-5	85*	78*	48	51	3	54*	FLuc counter=62*
CC1=CC2/C=C(\C)CCC(O)C(O)/C=C/C(=O)C23C(=O)NC(CC(C)C)C3C1C (stereo not drawn)	0	100*	106*	1	-1	-3	100*	FLuc counter=51*
O=C1CN=C(c2ccc[nH]2)c2cc(Cl)ccc2N1	3	65*	1	11	15	0	68*	FLuc counter=53*
CC(=O)c1c(C)n(C2CCCCC2)c2ccc(O)cc12	-3	82*	.	4	-18	0	82*	FLuc counter=48*
CCCCn1c(NC(=O)c2ccco2)c(C(=O)OCC)c2nc3ccccc3nc21	-4	14	-18	11	4	0	.
CCCCn1c(=O)c(C(=O)Nc2ccccc2C)c(O)c2ccccc21	4	14	46	-2	-26	4	.
N#Cc1cc2c(nc1SCC(=O)Nc1cc(Cl)ccc1Cl)C1CCN2CC1	-2	84*	13	45	-38	5	99*	FLuc counter=21
O=C1NC(=O)N(Cc2ccc(F)cc2)C(=O)/C1=C\c1ccc([N+](=O)[O-])s1	-7	-25	2	19	-3	21	.
COc1ccc(-n2c(/C=C/c3ccc(O)cc3)nc3ccccc3c2=O)cc1	-4	50*	.	38	-4	1	24
CCC(C)n1c(O)c(C=NCc2cccnc2)c(=O)[nH]c1=S (stereo not drawn)	-3	15	.	.	6	1	.
S=C1NC2(CCCCC2)NC12CCCCC2	16*	7	-6	-4	3	-1	.
O=C(Nc1ccc2ccccc2c1)N1C[C@H]2C[C@@H](C1)c1cccc(=O)n1C2	0	-16	3	-6	-13	1	.
COC12C(COC(N)=O)C3=C(C(=O)C(C)=C(N)C3=O)N1CC1C2N1C (stereo not drawn)	-2	74*	-3	-3	-17	1	39
C[C@@H]1O[C@@H](O[C@@H]2C=C3CC[C@@H]4C(CC[C@]5(C)[C@@H](c6ccc(=O)oc6)CC[C@]45O)[C@@]3(C)CC2)[C@H](O)[C@H](O)[C@H]1O (stereo partly drawn)	4	87*	-3	107*	-2	-1	70*	FLuc counter=17
SMILES	GRIN3A LBD mod	Mdm2 MdmX PPI	Beta apoptosis	CSC inhib	Gli-Sufu block	MPTP inh	Mdm2 MdmX conf	others
COc1ccc(CCNC(=O)c2c(N)n(CCN3CCOCC3)c3nc4ccccc4nc23)cc1OC	-13	54*	3	21	5	-1	28
NS(=O)(=O)c1nc[nH]c1[N+](=O)[O-]	2	.	.	.	-3	1	.
O=[N+]([O-])c1ccc(N2CCNCC2)cc1Sc1ccccn1	-17	13	-4	-1	26	0	.
CC1=C(N2CC2)C(=O)C(CO)=C(N2CC2)C1=O	3	.	.	.	28	-2	.
CCOC(=O)[C@]12Cc3cc(OC)ccc3[C@H]1N(Cc1ccccc1)C(=O)c1ccccc12	-4	.	.	.	4	-1	.
Cc1ccc(/C=C2\C(=O)NC(=S)N(c3ccc(F)cc3)C2=O)s1	-3	80*	-11	28	-26	14	4
CCCCCCC(=O)N/N=C/c1c(O)n(CCc2ccccc2)c(=O)[nH]c1=O	4	59*	18	10	2	-6	36
COC(=O)C1=C(c2ccc3ccccc3c2)C[C@@H]2CC[C@H]1N2C(=O)NC1Cc2ccccc2C1	-1	-10	-8	38	5	1	.
COC(=O)[C@@H]1N=C(c2ccc(OC)cc2)O[C@]12C(=O)N(Cc1ccc(OC)cc1)c1ccccc12	.	.	.	.	.	-2	.
COc1cc(/C=C/C(=O)c2c(O)n(CCc3ccccc3)c(=O)[nH]c2=O)ccc1O	-3	53*	-6	-11	1	-3	46*	FLuc counter=48*
COCCNC(=O)N1[C@H]2CC[C@@H]1C(C(=O)OC)=C(c1cccc(C#N)c1)C2	0	1	-5	-25	22	-1	.
COC(=O)C1=C(c2ccc(S(C)(=O)=O)cc2)C[C@@H]2CC[C@H]1N2C(=O)NCC1CC1	-1	23	-5	-14	19	-1	.
Cc1ccc(-n2c(C)nc3ccccc3c2=O)cc1C	0	15	-4	-19	-4	1	.

Assay outcomes from PubChem.
